# This is part of a sample that, as a whole, favours compounds with a hit. Of some 79,000 tested, about 15% had one in any assay. A number with no mark means an inactive call. The source made the active and inactive calls. No stated cut-off is given here; in the data, active means growth inhibition above about 70%; inactive means the rest.
# What was measured:
# [1] = NCI Yeast Anticancer Drug Screen. Data for the rad50 strain (AID 155);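 further: 0% = growth of vehicle-only cultures of the same strain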; conditions: S. cerevisiae rad50 strain growth inhibition; at 50.0 µM; stronger effect = higher value
# Procedure, shortened: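 Inhibition values express reduced yeast growth in compound-treated cultures relative to vehicle-treated controls.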
# [2] = NCI Yeast Anticancer Drug Screen. Data for the mec2-1 strain (AID 157); conditions: S. cerevisiae mec2-1 strain, at 50.0 µM, stronger effect = higher value
# Procedure, shortened: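 Compounds were applied to mec2-1 yeast cells. Their growth was then compared with that of vehicle-treated cultures to give growth inhibition.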
# [3] = NCI Yeast Anticancer Drug Screen. Data for the sgs1 mgt1 strain (AID 161);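 further: 0% = growth of cultures given vehicle only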; conditions: S. cerevisiae sgs1 mgt1 strain, at 50.0 µM, stronger effect = higher value
# Procedure, shortened: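 Yeast cells carrying a defined DNA-repair defect were exposed to test compounds. Growth inhibition was measured relative to vehicle-treated controls.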
# [4] = NCI Yeast Anticancer Drug Screen. Data for the cln2 rad14 strain (AID 165);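 further: 0% = growth equal to vehicle treated cultures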; conditions: S. cerevisiae cln2 rad14 strain, at 50.0 µM, stronger effect = higher value
# Procedure, shortened: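 Strain: cln2 rad14 yeast, altered in cell cycle control and DNA damage repair. Read-out: growth inhibition vs vehicle.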
# [5] = NCI Yeast Anticancer Drug Screen. Data for the bub3 strain (AID 167); conditions: S. cerevisiae bub3 mutant strain, at 50.0 µM, stronger effect = higher value
# Procedure, shortened: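 Steps: expose the mutant yeast strain to compound; grow alongside vehicle-treated cultures; measure growth; express inhibition against the vehicle cultures.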
# [6] = NCI Yeast Anticancer Drug Screen. Data for the mlh1 rad18 strain (AID 175); conditions: S. cerevisiae mlh1 rad18 strain growth inhibition; at 50.0 µM; stronger effect = higher value
# Procedure, shortened: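 A repair-deficient yeast strain is exposed to test compound, and growth is scored relative to vehicle-treated controls.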
SMILES,growth inhibition [1],growth inhibition [2],growth inhibition [3],growth inhibition [4],growth inhibition [5],growth inhibition [6]
CC/C(=N\NS(=O)(=O)c1ccc(C)cc1)c1ccc(Br)cc1,27.4%,-7.2%,-1.6%,-7.3%,-3.6%,3.4%
CC1c2ccccc2Cn2cc3c(c21)C(=O)c1cccc(OP(=O)(O)OCc2ccccc2)c1C3=O (configuration not stated),2.2%,12.6%,13.1%,3.45%,5.1%,11.9%
C(#CCOc1ccc2c(c1)OCO2)COc1ccc2c(c1)OCO2,29%,0.8%,-18.8%,-9.05%,-8.8%,8.3%
[N-]=[N+]=Nc1ccc(NCCCCCC(=O)ON2C(=O)CCC2=O)c([N+](=O)[O-])c1,72% (active),9.25%,77.7% (active),19.4%,4.7%,67%
c1ccc2c(-c3c[nH]c4ccccc34)c[nH]c2c1,16.8%,-1.5%,-3.05%,-27.2%,-8.75%,15.3%
CC(C)/C(=N\[N+](C)(C)C)c1ccccc1,0.4%,-22.8%,-21.8%,-3.05%,-22.7%,5.15%
COC1=CC(=O)/C(=C(O)/C=C/c2ccccc2)C(=O)C1(C)C,3.2%,-1.65%,16.9%,-2.5%,14.6%,29.4%
Cc1ccc(NC(=O)Oc2ccc(F)cc2)cc1NC(=O)Oc1ccc(F)cc1,25.9%,13.3%,15.3%,15.2%,-4.95%,33.6%
COC(=O)C(=O)C(C#N)c1c(Cl)cccc1Cl (configuration not stated),-5.6%,39.1%,0.05%,8.9%,1.65%,34.1%
COc1ccc(C(CN(C)C(C)C)OC(=O)C(c2ccccc2)c2ccccc2)cc1OC (configuration not stated),-14.1%,-6.85%,-12.6%,-8.25%,1.25%,-17.5%
C=CCn1c(=O)c(C(=O)Nc2nc(C34CC5CC(CC(C5)C3)C4)cs2)c(O)c2ccccc21,-22.7%,-4.6%,-14.1%,4.4%,4.5%,-19.1%
COc1ccc(NS(=O)c2cccc(C)c2)cc1 (configuration not stated),-8.05%,-11.1%,-16.1%,-18.3%,-3.1%,9.4%
COc1cccc2c1CCC1(O)OC(=O)CC21 (configuration not stated),-17.4%,5.15%,-20.5%,2.1%,-6.5%,-15.1%
COc1ccc2cc1Oc1ccc(cc1)CC1c3cc(c(OC)cc3CCN1C)Oc1c3c(cc4c1C(C2)N(C)CC4)OCO3 (configuration not stated),1.6%,-14.3%,-15.7%,4.65%,1.1%,3.45%
CN(C)c1ncnc2c1ccn2CC(O)CO (configuration not stated),-2.7%,-11.1%,-8.55%,-54.5%,3.1%,-2.85%
Cc1ccccc1C1OC2=C(Nc3ccc([N+](=O)[O-])cc3N2)C1=O (configuration not stated),37.5%,21.4%,38%,20.2%,27.2%,45.6%
O=C1C=Cn2cc(-c3ccccc3)c(-c3ccccc3)c21,-13.3%,-10.3%,-14%,19.9%,-18.1%,-9.2%
COc1ccc(C2ON(c3ccccc3)CC=C2C)cc1 (configuration not stated),36%,-3.2%,5.55%,13.1%,19.4%,13.1%
CCCCC(=O)C(CC)(c1ccccc1)N(C)C (configuration not stated),-11.7%,-31.1%,-9.4%,-21.2%,-2.35%,-17.9%
CC[Si](C)(C)COC(N)=O,-23.2%,8.1%,-12.4%,-1.55%,-4.15%,-37%
Cn1c(=O)ccc2c1nc1ccccc1[n+]2[O-],-6.25%,4.65%,-6.7%,-30.8%,4.75%,-11.8%

SMILES,growth inhibition [1],growth inhibition [2],growth inhibition [3],growth inhibition [4],growth inhibition [5],growth inhibition [6]
O=c1oc2cc(O)ccc2cc1-c1nc2ccccc2o1,-2.1%,-10.8%,-31.2%,14.1%,2.75%,-4.1%
C=CCC1=C(C)C[C@@H]2CCC(=O)C=C12,9.05%,-24.9%,-8.5%,11.2%,-13%,5.5%
O=C(COc1ccc(Cl)c(Cl)c1)NCc1cccc(NC(=O)CBr)c1,99.2% (active),99.5% (active),45.2%,99.5% (active),99.2% (active),99.2% (active)
O=C1CC(NC(=O)C(F)(F)F)c2c(Br)sc(N3CCNCC3)c21 (configuration not stated),6.05%,12.1%,-25.2%,-2.2%,-2.65%,-30.4%
COc1ccc(CCc2nccn2C)cc1OC,-69.3%,-54.9%,-34.7%,-16.4%,-7.95%,-32.2%
O=C1C(=Cc2ccco2)C(=O)C2CCCCC12 (configuration not stated),6.8%,-9%,-10.8%,13%,2.4%,13.6%
CC(C)SCCC#N,13%,-8.55%,-13.1%,-5.5%,-3.7%,-4.75%
CCCC(=O)C(C)(C)C,18.2%,-12.4%,-35%,-41.5%,-22.1%,6.75%
Cc1ccc(C(=N)c2ccccc2Cc2ccccc2)cc1C,-11.7%,-2.45%,-15.1%,-12.2%,7.9%,-27.9%
Cc1nc2cc(N)c(Cl)cc2[nH]1,-6.5%,14.8%,9.95%,-7.15%,10.5%,-0.6%
COc1ccc(C(=O)O[C@H]2[C@@H]3C=CO[C@@H](OC4OC(CO)C(O)C(O)C4O)[C@@H]3[C@@]3(CO)O[C@@H]23)cc1O (some centres not stated),31.9%,23.9%,-3.4%,11.7%,34.3%,38.6%
O=C1c2cc(CCl)sc2C(=O)c2ccsc21,88.9% (active),89.3% (active),89.5% (active),89.8% (active),87.6% (active),83.2% (active)
CSc1ccc(NC(=O)Oc2cc(C)c(Cl)cc2C(C)C)cc1,39.6%,94.8% (active),91.8% (active),15.8%,97.8% (active),93.5% (active)
Cc1c([N+](=O)[O-])cc(C(C)(C)C)c(OC(=S)N(C)C)c1[N+](=O)[O-],26.9%,23.4%,-1.75%,18%,14.7%,0.7%
COc1cccc2c(=O)oc(-c3ccc(C(C)(C)C)cc3)nc12,16.4%,8.8%,18.4%,1.3%,13.4%,30.9%
O=Nc1c(O)[nH]c2c(Cl)cccc12,0.1%,-10.2%,-15.2%,-20.4%,-18.2%,-5.25%
O=C1C2CCCC2C1(c1ccccc1)c1ccccc1 (configuration not stated),-7.25%,38.6%,64.2%,-36.4%,49.9%,10.8%
O=C(O)C1CC(Br)C(Br)CC1C(=O)Nc1cccc2ccccc12 (configuration not stated),11.8%,6.45%,2.85%,-39.3%,1.3%,32.1%
Clc1ccccc1/C=C1\c2ccc(Br)cc2-c2cccc[n+]21,92.1% (active),95.8% (active),95.5% (active),91.4% (active),93% (active),95.7% (active)
CSC1(C)C(=O)Nc2ccccc21 (configuration not stated),-4.15%,-9.65%,-0.35%,-20.8%,-36.3%,3.6%
CCOP(C)(=O)C(Cc1c[nH]c2ccccc12)C(=O)O (configuration not stated),-20.7%,-19.7%,9.9%,13%,-12.8%,-2.5%

# From PubChem BioAssay (NCI)
